Data on 30 molecules can be found in ChEMBL document CHEMBL1157539, “Thousands of chemical starting points for antimalarial lead identification” (Nature, 2010).

Common to all, as to assay type: functional
Assay [1] concerns Plasmodium falciparum. Description: GSK_TCMDC: Inhibition of Plasmodium falciparum 3D7 in whole red blood cells, using parasite LDH activity as an index of growth. Test compounds present at 2uM.
Assay [2] deals with Plasmodium falciparum. Kind of assay: GSK_TCMDC: Inhibition of Plasmodium falciparum Dd2 in whole red blood cells, using parasite LDH activity as an index of growth. Test compounds present at 2uM.
Another assay relates to HepG2. Kind of assay: GSK_TCMDC: Percent inhibition of human HepG2 cell line. Test compounds present at 10uM.

As a reminder, the Inhibition is the change of the read-out against control, counted positive when it falls. Regarding `CC(C)N1CCN(C(=O)c2ccc(CN(C)CCCN3CCN(c4cccc(Cl)c4Cl)CC3)s2)CC1.Cl`, the figures for the Inhibition in the assay with Plasmodium falciparum [1], with Plasmodium falciparum [2] and in the assay on HepG2 were 94%, 35% and 74%, respectively.

As to `O=C(Nc1ccccc1)N(Cc1ccc(-c2ccc(CNC3CCCC3)cc2)cc1)C1CCN(Cc2ccccc2)CC1.O=C(O)C(F)(F)F`, the Inhibition in the assay with Plasmodium falciparum [1] turned out to be 100%; in the assay with Plasmodium falciparum [2], 61%; in the assay with HepG2 it was 34%.

Regarding `CCCC1(NC[C@@H](O)[C@H](Cc2ccccc2)NC(=O)c2cc(NCC)cc(N3CCCCS3(=O)=O)c2)CCCCC1.Cl`, the results for the Inhibition with Plasmodium falciparum [1], in the assay with Plasmodium falciparum [2] and in the assay with HepG2 were 100%, 98% and 4%, respectively.

Consider `FC(F)(F)c1ccc2[nH]c(-c3ccc(-c4ccc(CNCC5CCCO5)cc4)s3)nc2c1.O=C(O)C(F)(F)F` (stereo not given), for which the Inhibition in the assay on Plasmodium falciparum [1] came to 100%; with Plasmodium falciparum [2] it was 98%; in the assay with HepG2, 47%.

As for `CCc1c(CCNCC/C=C/CCNCCc2ccc(OC)c(OC)c2CC)ccc(OC)c1OC.Cl`, the figures for the Inhibition with Plasmodium falciparum [1], in the assay on Plasmodium falciparum [2] and with HepG2 were 100%, 7% and 41%, respectively.

Turning to `CC(C)Nc1nc(NCCc2c[nH]cn2)nc(NCc2ccc(Cl)c(Cl)c2)n1`, the Inhibition with Plasmodium falciparum [1] turned out to be 88%; in the assay on Plasmodium falciparum [2] it was 0%; in the assay on HepG2, 0%.

Turning to `COc1ccc(OCc2ccccn2)c(C2CCN(CCCCNC(=O)c3ccc(NC(=O)c4ccc(Cl)cc4)cc3)CC2)c1.Cl`, the figures for the Inhibition with Plasmodium falciparum [1], in the assay on Plasmodium falciparum [2] and with HepG2 were 98%, 71% and 18%, respectively.

Consider `O=[N+]([O-])c1cccc(S(=O)(=O)N2CCN(CC(O)COc3ccc(-c4ccccc4)cc3)CC2)c1` (stereo not given), for which the Inhibition with Plasmodium falciparum [1] worked out at 94%; in the assay on Plasmodium falciparum [2], 32%; in the assay on HepG2, 11%.

For the molecule `CCC(C)(C)c1ccc(N2C(N)=NC(N)=NC2(C)C)cc1.Cl`, the Inhibition in the assay with Plasmodium falciparum [1] was determined as 91%; with Plasmodium falciparum [2], 4%; in the assay with HepG2, 40%.

For `c1cncc(CN2CCCN(c3ccc4c(c3)CCN(Cc3ccc(-c5ncc[nH]5)cc3)CC4)CC2)c1`, the Inhibition with Plasmodium falciparum [1] came out at 99%; with Plasmodium falciparum [2] it was 33%; in the assay on HepG2, 7%.

Take `O=C(/C=C/c1ccc(C(F)(F)F)cc1)NCCCCCN1CCCN(C(=O)Nc2ccc(Cl)c(Cl)c2)CC1`: the figures for the Inhibition in the assay on Plasmodium falciparum [1], in the assay with Plasmodium falciparum [2] and with HepG2 were 100%, 17% and 89%, respectively.

Consider `O=C(CC(c1ccccc1)c1ccccc1O)N1CCOCC1` (stereo not given), for which the Inhibition in the assay on Plasmodium falciparum [1] came out at 84%; in the assay with Plasmodium falciparum [2] it was 5%; in the assay on HepG2, 30%.

On to `O=C(/C=C/c1ccc(Cl)cc1)NCCCCCN1CCC(c2c[nH]c3ccccc23)CC1`, for which the Inhibition is reported as 99% in the assay with Plasmodium falciparum [1], 15% with Plasmodium falciparum [2] and 42% in the assay on HepG2.

With `CC1CN(Cc2cccc(-c3ccc(-c4nc5ccccc5[nH]4)cc3)c2)CC(C)O1.O=C(O)C(F)(F)F` (stereo not given), the Inhibition is 90% in the assay with Plasmodium falciparum [1], 88% in the assay with Plasmodium falciparum [2] and 37% in the assay on HepG2.

Take `CCc1cc(NCc2ccncc2)nc(Nc2ccc(F)cc2)n1`: the Inhibition in the assay with Plasmodium falciparum [1] amounted to 92%; in the assay on Plasmodium falciparum [2] it was 17%; with HepG2, 8%.

`Cl.Clc1cnc2ccc3c(c2c1CCN1CCC(NCc2cc4c(cn2)OCCO4)CC1)OCCO3`: the Inhibition with Plasmodium falciparum [1] worked out at 92%; with Plasmodium falciparum [2], 18%; with HepG2, 3%.

Take `Nc1c2c(nc3ccc(C(=O)Nc4ccc(Br)cc4)cc13)CCCC2`: the Inhibition is 100% in the assay with Plasmodium falciparum [1], 99% in the assay with Plasmodium falciparum [2] and 40% in the assay with HepG2.

In the case of `Cc1ccc(NC(=O)c2ccc(N3CCN(c4ccncc4)CC3)cc2)cc1F.O=C(O)C(F)(F)F`, the Inhibition in the assay with Plasmodium falciparum [1] came to 100%; with Plasmodium falciparum [2] it was 79%; in the assay on HepG2 it was 47%.

With `CC1CCN(CC[C@H]2CCCN2S(=O)(=O)c2cccc(NC(=O)c3ccc(-c4ccc(Cl)cc4)o3)c2)CC1`, the results for the Inhibition in the assay with Plasmodium falciparum [1], in the assay on Plasmodium falciparum [2] and in the assay with HepG2 were 100%, 65% and 45%, respectively.

For `O=C(NCc1ccccc1)c1nn(CCCN2CCC(N3CCCC3)CC2)cc1-c1ccc(Cl)c(Cl)c1`, the Inhibition in the assay on Plasmodium falciparum [1] was determined as 100%; in the assay with Plasmodium falciparum [2], 89%; in the assay on HepG2, 29%.

For `Cc1ccc(-c2ccc3c(c2)C=C(C(=O)NC2CCN(CCNC(=O)c4cccc(C(F)(F)F)c4)CC2)CCC3)cc1.O=C(O)C(F)(F)F`, the Inhibition is given as 100% in the assay with Plasmodium falciparum [1], 56% with Plasmodium falciparum [2] and 25% in the assay with HepG2.

With `CCOc1cc(CC)ccc1C1CCN(CCCCNC(=O)c2ccc(NC(=O)c3ccc(C#N)cc3)cc2)CC1`, the Inhibition in the assay on Plasmodium falciparum [1] came to 91%; in the assay on Plasmodium falciparum [2], 50%; with HepG2 it was 55%.

For `N#Cc1ccccc1Sc1ccccc1C(=O)Nc1ccc2ccccc2n1`, the figures for the Inhibition in the assay on Plasmodium falciparum [1], in the assay with Plasmodium falciparum [2] and in the assay on HepG2 were 92%, 85% and 0%, respectively.

For `CC(C)CNCc1cccc(-c2cccc(CN(CCCN3CCN(C)CC3)C(=O)/C=C/c3ccccc3)c2)c1.O=C(O)C(F)(F)F`, the results for the Inhibition with Plasmodium falciparum [1], in the assay with Plasmodium falciparum [2] and in the assay with HepG2 were 90%, 88% and 44%, respectively.

Take `Cc1cc(O)c(CNC2CCCCC2)cc1C.Cl`: the Inhibition in the assay with Plasmodium falciparum [1] was found to be 95%; with Plasmodium falciparum [2], 95%; in the assay with HepG2, 6%.

Regarding `O=C1c2ccc([N+](=O)[O-])cc2C(=O)N1c1ccc2[nH]ncc2c1`, the Inhibition in the assay with Plasmodium falciparum [1] was found to be 87%; in the assay with Plasmodium falciparum [2], 0%; in the assay on HepG2, 11%.

For `SC(=Nc1ccc2c(c1)OCCO2)NN=Cc1ccccn1`, the Inhibition came out at 82% in the assay with Plasmodium falciparum [1], 33% with Plasmodium falciparum [2] and 55% in the assay with HepG2.

In the case of `Fc1ccccc1C=NN=c1cc[nH]c2ccccc12`, the Inhibition in the assay on Plasmodium falciparum [1] is listed as 94%; in the assay on Plasmodium falciparum [2] it was 26%; with HepG2 it was 8%.

`CCOC(=O)c1cn(CC)c2cc(F)c(OC3CC4CCC3(C)C4(C)C)cc2c1=O` (stereo not given): the Inhibition in the assay on Plasmodium falciparum [1] is reported as 91%; with Plasmodium falciparum [2], 70%; in the assay with HepG2, 0%.

With `COc1ccc2ncc(F)c(CCN3CCC(NCc4cc(F)c5c(c4)OCCO5)CC3)c2n1.Cl`, the figures for the Inhibition in the assay with Plasmodium falciparum [1], in the assay with Plasmodium falciparum [2] and in the assay on HepG2 were 100%, 67% and 15%, respectively.
